The supplement of paper PMC8728848
About 410 targets per protein were measured; listed, in parts, are those with the strongest signals and a random draw of the rest.

Key:
Experiment in all cases: glycan array binding signal (z-score within array); higher = stronger binding
Settings in all cases: glycan notation: IUPAC condensed, linker removed
[1] = target: Fuc(a1-2)Gal(b1-3)GalNAc(b1-3)Gal(a1-4)Gal(b1-4)Glc
How it was run: (§1)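 From the Consortium for Functional Glycomics database, 3228 arrays were curated, keeping only those whose protein sequence was available. Binding is given as a within-array Z-score averaged across arrays sharing a protein sequence and across linkers. Negative Z-scores can be read as non-binding.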

[2] = target: Fuc(a1-2)Gal(b1-3)GlcNAc(b1-3)Gal(b1-4)Glc
How it was run: as §1

[3] = target: Fuc(a1-2)Gal(b1-3)GlcNAc(b1-3)GalNAc
How it was run: as §1

[4] = target: Fuc(a1-2)Gal(b1-3)[Fuc(a1-4)]GlcNAc(b1-3)[Fuc(a1-3)[Gal(b1-4)]GlcNAc(b1-6)]Gal(b1-4)Glc
How it was run: as §1

Fuc(a1-2)Gal(b1-4)Glc = target: Fuc(a1-2)Gal(b1-4)Glc
How it was run: as §1

Fuc(a1-2)Gal(b1-4)Glc6S = target: Fuc(a1-2)Gal(b1-4)Glc6S
How it was run: as §1

[5] = target: Fuc(a1-2)Gal(b1-4)GlcNAc(b1-3)Gal(b1-4)GlcNAc
How it was run: as §1

[6] = target: Fuc(a1-2)Gal(b1-4)GlcNAc(b1-3)Gal(b1-4)GlcNAc(b1-3)Gal(b1-4)GlcNAc
How it was run: as §1

[7] = target: Fuc(a1-2)Gal(b1-4)[Fuc(a1-3)]GlcNAc
How it was run: as §1

[8] = target: Fuc(a1-2)Gal(b1-4)[Fuc(a1-3)]GlcNAc(b1-2)Man(a1-3)[Fuc(a1-2)Gal(b1-4)[Fuc(a1-3)]GlcNAc(b1-2)Man(a1-6)]Man(b1-4)GlcNAc(b1-4)[Fuc(a1-6)]GlcNAc
How it was run: as §1

[9] = target: Fuc(a1-2)Gal(b1-4)[Fuc(a1-3)]GlcNAc(b1-2)[Fuc(a1-2)Gal(b1-4)[Fuc(a1-3)]GlcNAc(b1-4)]Man(a1-3)[Fuc(a1-2)Gal(b1-4)[Fuc(a1-3)]GlcNAc(b1-2)Man(a1-6)]Man(b1-4)GlcNAc(b1-4)GlcNAc
How it was run: as §1

[10] = target: Fuc(a1-2)Gal(b1-4)[Fuc(a1-3)]GlcNAc(b1-3)Gal(b1-4)[Fuc(a1-3)]GlcNAc
How it was run: as §1

[11] = target: Fuc(a1-2)Gal(b1-4)[Fuc(a1-3)]GlcNAc(b1-3)Gal(b1-4)[Fuc(a1-3)]GlcNAc(b1-3)Gal(b1-4)[Fuc(a1-3)]GlcNAc
How it was run: as §1

[12] = target: Fuc(a1-2)[Gal(a1-3)]Gal(b1-3)GlcNAc
How it was run: as §1

[13] = target: Fuc(a1-2)[Gal(a1-3)]Gal(b1-3)GlcNAc(b1-2)Man(a1-3)[Fuc(a1-2)[Gal(a1-3)]Gal(b1-3)GlcNAc(b1-2)Man(a1-6)]Man(b1-4)GlcNAc(b1-4)[Fuc(a1-6)]GlcNAc
How it was run: as §1

[14] = target: Fuc(a1-2)[Gal(a1-3)]Gal(b1-4)GlcNAc(b1-2)Man
How it was run: as §1

[15] = target: Fuc(a1-2)[GalNAc(a1-3)]Gal(b1-3)GalNAc(a1-3)[Fuc(a1-2)]Gal(b1-4)GlcNAc
How it was run: as §1

[16] = target: Fuc(a1-2)[GalNAc(a1-4)]Gal(b1-4)GlcNAc
How it was run: as §1

[17] = target: Fuc(a1-3)[Gal(b1-4)]GlcNAc
How it was run: as §1

[18] = target: Fuc(a1-3)[Gal(b1-4)]GlcNAc(b1-3)Gal(b1-4)[Fuc(a1-3)]GlcNAc(b1-3)Gal(b1-4)[Fuc(a1-3)]GlcNAc
How it was run: as §1

Gal(a1-3)Gal = target: Gal(a1-3)Gal
How it was run: as §1

Gal(b1-2)Gal = target: Gal(b1-2)Gal
How it was run: as §1

[19] = target: Gal(b1-3)GlcNAc(a1-6)Gal(b1-4)GlcNAc
How it was run: as §1

[20] = target: Gal(b1-3)GlcNAc(b1-2)Man(a1-3)[GlcNAc(b1-4)][Gal(b1-3)GlcNAc(b1-2)Man(a1-6)]Man(b1-4)GlcNAc(b1-4)GlcNAc
How it was run: as §1

[21] = target: Gal(b1-3)GlcNAc(b1-3)Gal(b1-4)GlcNAc
How it was run: as §1

[22] = target: Gal(b1-3)GlcNAc(b1-3)Gal(b1-4)[Fuc(a1-3)]GlcNAc(b1-6)[Gal(b1-3)GlcNAc(b1-3)]Gal(b1-4)Glc
How it was run: as §1

Gal(b1-3)GlcNAc6S = target: Gal(b1-3)GlcNAc6S
How it was run: as §1

[23] = target: Gal(b1-3)[Fuc(a1-4)]GlcNAc(b1-3)Gal(b1-3)[Fuc(a1-4)]GlcNAc
How it was run: as §1

[24] = target: Gal(b1-3)[Fuc(a1-4)]GlcNAc(b1-3)Gal(b1-4)[Fuc(a1-3)]GlcNAc
How it was run: as §1

Gal(b1-4)GlcNAc = target: Gal(b1-4)GlcNAc
How it was run: as §1

[25] = target: Gal(b1-4)GlcNAc(b1-2)[Gal(b1-4)GlcNAc(b1-4)]Man(a1-3)[Gal(b1-4)GlcNAc(b1-2)Man(a1-6)]Man(b1-4)GlcNAc(b1-4)GlcNAc
How it was run: as §1

[26] = target: Gal(b1-4)GlcNAc(b1-2)[Gal(b1-4)GlcNAc(b1-6)]Man(a1-6)[GlcNAc(b1-4)][Gal(b1-4)GlcNAc(b1-2)Man(a1-3)]Man(b1-4)GlcNAc(b1-4)GlcNAc
How it was run: as §1

[27] = target: Gal(b1-4)GlcNAc(b1-3)Gal(b1-4)GlcNAc(b1-6)[Gal(b1-3)]GalNAc
How it was run: as §1

[28] = target: Gal(b1-4)GlcNAc(b1-3)[GlcNAc(b1-6)]Gal(b1-4)GlcNAc
How it was run: as §1

[29] = target: Gal3S(b1-3)[Fuc(a1-4)]GlcNAc
How it was run: as §1

Gal6S(b1-4)Glc6S = target: Gal6S(b1-4)Glc6S
How it was run: as §1

GalNAc(b1-6)GalNAc = target: GalNAc(b1-6)GalNAc
How it was run: as §1

Glc(a1-6)Glc(a1-6)Glc = target: Glc(a1-6)Glc(a1-6)Glc
How it was run: as §1

[30] = target: GlcNAc(b1-2)[GlcNAc(b1-4)]Man(a1-3)[GlcNAc(b1-4)][GlcNAc(b1-2)Man(a1-6)]Man(b1-4)GlcNAc(b1-4)GlcNAc
How it was run: as §1

[31] = target: GlcNAc(b1-3)Gal(b1-3)GalNAc
How it was run: as §1

[32] = target: GlcNAc(b1-3)Gal(b1-4)GlcNAc(b1-3)Gal(b1-4)GlcNAc(b1-3)Gal(b1-4)GlcNAc(b1-3)Gal(b1-4)GlcNAc(b1-2)[GlcNAc(b1-3)Gal(b1-4)GlcNAc(b1-3)Gal(b1-4)GlcNAc(b1-3)Gal(b1-4)GlcNAc(b1-3)Gal(b1-4)GlcNAc(b1-6)]Man(a1-6)[GlcNAc(b1-3)Gal(b1-4)GlcNAc(b1-3)Gal(b1-4)GlcNAc(b1-3)Gal(b1-4)GlcNAc(b1-3)Gal(b1-4)GlcNAc(b1-2)Man(a1-3)]Man(b1-4)GlcNAc(b1-4)[Fuc(a1-6)]GlcNAc
How it was run: as §1

Man(a1-6)Man = target: Man(a1-6)Man
How it was run: as §1

[33] = target: Neu5Ac(a2-3)Gal(b1-4)GlcNAc(b1-3)Gal(b1-4)GlcNAc
How it was run: as §1

[34] = target: Neu5Ac(a2-3)Gal(b1-4)GlcNAc(b1-3)Gal(b1-4)GlcNAc(b1-6)[Gal(b1-3)]GalNAc
How it was run: as §1

[35] = target: Neu5Ac(a2-3)Gal(b1-4)GlcNAc(b1-6)[Gal(b1-3)]GalNAc
How it was run: as §1

[36] = target: Neu5Ac(a2-3)[GalNAc(b1-4)]Gal(b1-4)GlcNAc(b1-3)GalNAc
How it was run: as §1

[37] = target: Neu5Ac(a2-6)Gal(b1-4)GlcNAc(b1-2)Man(a1-3)[Neu5Ac(a2-3)Gal(b1-4)GlcNAc(b1-2)Man(a1-6)]Man(b1-4)GlcNAc(b1-4)GlcNAc
How it was run: as §1

[38] = target: Neu5Ac(a2-6)Gal(b1-4)GlcNAc(b1-2)Man(a1-6)[Man(a1-3)]Man(b1-4)GlcNAc(b1-4)GlcNAc
How it was run: as §1

[39] = target: Neu5Ac(a2-6)GalNAc(b1-4)GlcNAc
How it was run: as §1

[40] = target: Neu5Ac(a2-8)Neu5Ac(a2-8)Neu5Ac(a2-3)[GalNAc(b1-4)]Gal(b1-4)Glc
How it was run: as §1

Neu5Gc(a2-3)Gal(b1-4)Glc = target: Neu5Gc(a2-3)Gal(b1-4)Glc
How it was run: as §1

[41] = target: Neu5Gc(a2-8)Neu5Gc(a2-3)Gal(b1-4)GlcNAc(b1-3)Gal(b1-4)GlcNAc
How it was run: as §1

B1: LecB LY19 (Pseudomonas aeruginosa) (protein)
chain: MATQGVFTLPANTQFGVTAFANSAGTQTVNVQVNNETVATFTGQSTNNGIIGSKVLNSGGGGKVQILVSVNGRSSDLVSAQVILANELNFALVGSEDSTDNDYNDAVVVINWPLG
- glycan array binding signal (z-score) [1]: 1.77
- glycan array binding signal (z-score) [2]: 1.85
- glycan array binding signal (z-score) [3]: 1.49
- glycan array binding signal (z-score) [4]: 1.32
- glycan array binding signal (z-score) (Fuc(a1-2)Gal(b1-4)Glc): 1.5
- glycan array binding signal (z-score) (Fuc(a1-2)Gal(b1-4)Glc6S): 1.37
- glycan array binding signal (z-score) [5]: 3.29
- glycan array binding signal (z-score) [6]: 3.69
- glycan array binding signal (z-score) [7]: 2.54
- glycan array binding signal (z-score) [8]: 5.32
- glycan array binding signal (z-score) [9]: 0.085
- glycan array binding signal (z-score) [10]: 5.07
- glycan array binding signal (z-score) [11]: 3.27
- glycan array binding signal (z-score) [12]: -0.452
- glycan array binding signal (z-score) [13]: 0.089
- glycan array binding signal (z-score) [14]: 9.41
- glycan array binding signal (z-score) [15]: -0.497
- glycan array binding signal (z-score) [16]: 2.12
- glycan array binding signal (z-score) [17]: 1.65
- glycan array binding signal (z-score) [18]: 2.77
- glycan array binding signal (z-score) (Gal(a1-3)Gal): -0.538
- glycan array binding signal (z-score) (Gal(b1-2)Gal): -0.514
- glycan array binding signal (z-score) [19]: -0.55
- glycan array binding signal (z-score) [20]: -0.306
- glycan array binding signal (z-score) [21]: -0.553
- glycan array binding signal (z-score) [22]: 0.2
- glycan array binding signal (z-score) (Gal(b1-3)GlcNAc6S): -0.533
- glycan array binding signal (z-score) [23]: 3.35
- glycan array binding signal (z-score) [24]: 4.05
- glycan array binding signal (z-score) (Gal(b1-4)GlcNAc): -0.551
- glycan array binding signal (z-score) [25]: -0.3
- glycan array binding signal (z-score) [26]: -0.542
- glycan array binding signal (z-score) [27]: -0.545
- glycan array binding signal (z-score) [28]: 0.575
- glycan array binding signal (z-score) [29]: 3.07
- glycan array binding signal (z-score) (Gal6S(b1-4)Glc6S): -0.533
- glycan array binding signal (z-score) (GalNAc(b1-6)GalNAc): -0.559
- glycan array binding signal (z-score) (Glc(a1-6)Glc(a1-6)Glc): -0.491
- glycan array binding signal (z-score) [30]: -0.556
- glycan array binding signal (z-score) [31]: -0.542
- glycan array binding signal (z-score) [32]: 0.196
- glycan array binding signal (z-score) (Man(a1-6)Man): -0.329
- glycan array binding signal (z-score) [33]: -0.547
- glycan array binding signal (z-score) [34]: -0.554
- glycan array binding signal (z-score) [35]: -0.147
- glycan array binding signal (z-score) [36]: -0.553
- glycan array binding signal (z-score) [37]: -0.539
- glycan array binding signal (z-score) [38]: 0.735
- glycan array binding signal (z-score) [39]: -0.55
- glycan array binding signal (z-score) [40]: -0.546
- glycan array binding signal (z-score) (Neu5Gc(a2-3)Gal(b1-4)Glc): -0.511
- glycan array binding signal (z-score) [41]: -0.556
